Assay results published in PubChem BioAssay AID778 (Sanford-Burnham Center for Chemical Genomics, 2007).
Hit rate of the full screen: of about 96,000 compounds, about 20,000 (21%) were called active.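 The calls were made as follows: active = CYP2C19 inhibition above a set limit at 5 µM in the primary screen (cut at about 50% in these data); inactive = the rest.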 These entries were drawn from the full list.

These compounds were tested against Cytochrome P450 2C19 (Homo sapiens) (UniProt P33261) (assay: blockers of cytochrome P450 2C19 activity – biochemical, luminescence, ADME assay, primary screen (AID 778;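 also: plate controls were negative control wells for no effect and 2.5 mM tranylcypromine positive control for full effect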)). Conditions: CYP2C19 Supersomes, luciferin-H EGE luminescence, 30 min; at 5 µM; active compounds read high.
Chain of Cytochrome P450 2C19 (Homo sapiens) (P33261 whole entry, looked up): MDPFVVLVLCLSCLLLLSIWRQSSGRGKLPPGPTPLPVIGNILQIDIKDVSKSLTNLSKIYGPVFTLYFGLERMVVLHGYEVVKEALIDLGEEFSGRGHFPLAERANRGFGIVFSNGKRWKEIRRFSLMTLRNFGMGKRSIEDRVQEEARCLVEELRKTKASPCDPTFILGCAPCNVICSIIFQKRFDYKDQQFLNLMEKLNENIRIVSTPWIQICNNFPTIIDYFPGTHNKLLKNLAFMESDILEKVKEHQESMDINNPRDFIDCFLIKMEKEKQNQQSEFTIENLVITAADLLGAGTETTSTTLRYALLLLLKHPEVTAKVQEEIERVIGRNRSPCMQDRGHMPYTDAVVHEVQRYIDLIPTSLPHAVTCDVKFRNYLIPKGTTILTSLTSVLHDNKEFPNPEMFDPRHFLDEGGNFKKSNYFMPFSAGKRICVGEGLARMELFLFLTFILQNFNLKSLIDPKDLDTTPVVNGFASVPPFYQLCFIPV

SMILES | inhibition
O=C(NCCc1ccccc1)c1ccc(OCCOc2ccccc2)cc1 | -7.8% (inactive)
O=C1CCN(C(=O)Nc2ccccc2)N1 | -3.2% (inactive)
CC/S(CC1CC1(Cl)Cl)=N\S(=O)(=O)c1ccc(C)cc1 (stereo unspecified) | 9.6% (inactive)
CCCCN(CC)CCCNC(=O)CS(=O)(=O)Cc1nc(-c2cccc(OC)c2)oc1C | -1.1% (inactive)
CCOC(=O)N1CCN(C(=O)c2cc3c(-c4ccc(Cl)cc4)nn(C)c3s2)CC1 | 9.1% (inactive)
O=C(Nc1ccc(Br)cc1)C1CCC(=O)N1Cc1ccccc1Cl (stereo unspecified) | 96.4% (active)
CC(O)CN(Cc1ccc(Cl)cc1)CC(C)O (stereo unspecified) | -2.3% (inactive)
O=C(CN1CCN(CC(=O)Nc2ccc3c(c2)OCO3)CC1)Nc1ccc(F)cc1 | 16.8% (inactive)
O=C(C1CCCO1)N(Cc1ccccc1)c1ccccc1 (stereo unspecified) | 0% (inactive)
N#CC(=C1SC=CS1)c1nc(-c2ccccc2)cs1 | 65.1% (active)
Cn1c(=O)cc(OCCCC(=O)N2CCN(c3ccccn3)CC2)c2ccccc21 | 30.2% (inactive)
O=C(Nc1ccn(Cc2ccc(F)cc2)n1)c1ccncc1 | 97.8% (active)
CCN(CC)c1ccc(NC(=O)c2ccc(Cl)nc2)cc1 | 7.7% (inactive)
O=C(CCS(=O)(=O)c1cccc2nonc12)NCCc1ccccc1Cl | 75% (active)
CCOc1cccc(NC(=O)C2CCCN(S(=O)(=O)c3ccc(OC)cc3)C2)c1 (stereo unspecified) | 48.2% (inactive)
Cc1cc(=O)oc2cc(OC(C)C(=O)Nc3ccc(N4CCOCC4)cc3)ccc12 (stereo unspecified) | 27.5% (inactive)
COc1cc(/C=N/Nc2nn3cnnc3c3ccccc23)cc(OC)c1OC | 18.8% (inactive)
CCOc1ccc(Nc2nc(Cc3nnc(SCC(=O)c4ccc(C)cc4)o3)cs2)cc1 | 46.9% (inactive)
CC(=NCc1ccco1)C1=C(O)c2ccccc2C1=O | 81.8% (active)
CC(C)(CNCC(O)c1ccccc1)N1CCOCC1 (stereo unspecified) | -1.1% (inactive)
CCCCOC(=O)CNc1nnc(SCC(=O)OCC)[nH]c1=O | -15.4% (inactive)
COc1ccc(OC)c2c1sc(=NC(=O)CN1C(=O)CCC1=O)n2C | 11.6% (inactive)

SMILES | inhibition
COc1ccc(N2CCN(C(=O)CSc3nc4cc(OC)c(OC)cc4cc3C#N)CC2)cc1 | 37.5% (inactive)
Cc1cc(C)cc(N(C(C)C(=O)Nc2c(C)n(C)n(-c3ccccc3)c2=O)S(C)(=O)=O)c1 (stereo unspecified) | 62% (active)
CCOC(=O)Cc1c(C)nc2c(C#N)c(C)nn2c1C | 12.9% (inactive)
CCOC(=O)c1nc(C)n(-c2ccc(Cl)cc2Cl)n1 | 16.5% (inactive)
c1ccc(COc2nsnc2N2CCOCC2)cc1 | 98.5% (active)
CCOC(=O)c1cc2c(n(-c3ccc(C)cc3)c1=O)CCCC2=O | 5.6% (inactive)
Cc1ccc(-n2nc3ccc(NC(=O)/C=C/c4ccco4)cc3n2)cc1C | -6.9% (inactive)
CCC(=O)c1ccc(OCC(O)CN2C(=O)NC(C)(C)C2=O)cc1 (stereo unspecified) | 31.7% (inactive)
CCOC(=O)C1CCN(Cc2coc3ccc(Cl)cc3c2=O)CC1 | 6.5% (inactive)
Cn1c(=O)n(C)c2cc(S(=O)(=O)N3CCCc4ccccc43)ccc21 | 98.7% (active)
O=C(C1=C(O)C(=O)N(c2ncccn2)C1c1cccs1)c1ccco1 (stereo unspecified) | 1.3% (inactive)
CC(=C1C(=O)c2ccccc2C1=O)N1CCN(c2ccccn2)CC1 | 13.1% (inactive)
O=C(CCN1C(=O)c2ccccc2C1=O)Nc1cccc(F)c1 | 78% (active)
COc1ccccc1Oc1ccc(S(=O)(=O)Nc2cccnc2)cc1 | 87.6% (active)
COc1cc(/C=C(/NC(=O)c2ccccc2)C(=O)Nc2cccc(O)c2)c([N+](=O)[O-])cc1OC | 6.1% (inactive)
O=P(O)(CP(=O)(c1ccccc1)c1ccccc1)c1ccccc1 | -1.3% (inactive)
CCOC(=O)c1cccc(NC(=O)C2CCCN(S(=O)(=O)c3cnc[nH]3)C2)c1 (stereo unspecified) | 58.5% (active)
COCC(=O)Nc1nnc(COc2ccccc2)s1 | -3% (inactive)
CC(C(=O)O)N1C(=O)c2cccc3cccc1c23 (stereo unspecified) | -13.8% (inactive)
CCCC(=O)Nc1cc(OCC)c(NC(=O)NC2CCCCC2)cc1OCC | 10.5% (inactive)
CCOC(=O)c1cc2ccccc2nc1C | 12.8% (inactive)
CCOC(=O)CSc1ncc(-c2cccc(Cl)c2)cn1 | 11.1% (inactive)

SMILES | inhibition
COc1ccccc1/C=C/C1=NC(=C\N(C)C)/C(=O)O1 | 19.5% (inactive)
CS(=O)(=O)NCc1ccc(C(=O)NCc2ccccc2)cc1 | -8.4% (inactive)
Cc1cccn2c(=O)c(/C=C(\C#N)S(=O)(=O)c3ccc(Cl)cc3)c(N3CCC(C(N)=O)CC3)nc12 | 86.2% (active)
O=C(c1ccc(CN2CCOCC2)cc1)N1CCN(c2ccccc2F)CC1 | 9.5% (inactive)
CC(=O)Nc1nonc1-c1nc2ccccc2n1Cc1ccccn1 | -7.6% (inactive)
CC(=O)NC(Cc1ccc(F)cc1)C(=O)O (stereo unspecified) | -5.1% (inactive)
CCOC(=O)c1cccc(NC(=O)CN(c2ccc(C)cc2)S(=O)(=O)c2c(C)noc2C)c1 | 17.3% (inactive)
COc1ccc(C2OC(=O)CC2C(=O)NC(C)C)cc1 (stereo unspecified) | 19.5% (inactive)
Cc1cc(C)c(S(=O)(=O)c2ccccc2)c(OC(=O)c2c(F)cccc2Cl)n1 | 12.4% (inactive)
O=C(/C=C/c1ccco1)Nc1ccc(Oc2ccccc2)cc1 | 8.4% (inactive)
O=c1c([N+](=O)[O-])cc(C(F)(F)F)cn1Cc1cccc(Cl)c1 | 24.2% (inactive)
COc1ccc(OC)c(C(=O)c2coc3ccc(OC)cc23)c1 | 89.7% (active)
COc1ccc(N2CCN(C(=O)CSc3nnc4ncccn34)CC2)cc1 | 29.2% (inactive)
CCCCn1c(=S)[nH]c2ncccc2c1=O | 10.8% (inactive)
Cn1c(SCC(=O)N2CCOCC2)nnc1-c1ccc(NC(=O)c2ccccc2F)cc1 | 2.8% (inactive)
c1ccc(-c2oc3ncnc(N4CCOCC4)c3c2-c2ccccc2)cc1 | 9.2% (inactive)
CCn1c(C)nc2c1C(=O)c1ccccc1C2=O | -8.5% (inactive)
CC(C)(C)NC(=O)C(c1ccncc1)N(C(=O)CNC(=O)c1ccco1)c1ccc2c(c1)OCO2 (stereo unspecified) | 25.7% (inactive)
O=C(Nc1ccc2c(c1)OCCO2)c1ccc(Cl)c(S(=O)(=O)N2CCCCC2)c1 | 96.4% (active)
C=CCOc1cccc(CNn2cn[nH]c2=S)c1 | 33.9% (inactive)
COc1ccc(C(=O)Nc2ncc3c(n2)-c2ccccc2CC3)cc1 | 5.2% (inactive)
Oc1ccc(/C=N/NC2=NCCCCC2)c(O)c1 | 13.9% (inactive)
